Experimental data reported in PubChem BioAssay (EPA / NIEHS).
Where “and” joins values, the source holds several entries; their conditions need not be identical. Identical values can stand only once. Inconclusive results are not listed. More than one record can exist for a structure, and the calls need not agree. Calls of active or inactive are those of the source. How the source made its calls, unless noted: active means hit-call score of the fitted dose curve at least 0.9, where 1 is the maximum; inconclusive means response in the unintended direction; inactive means score below 0.9.

Tests used:
[1] = read-out: solute carrier (SLCO1B1), SLCO1B1 (gene 10599); assay: LTEA_HepaRG_SLCO1B1: Life Technologies and Expression Analysis (LTEA) Assay for solute carrier (SLCO1B1) using HepaRG (AID 2283530; active means hit-call score of the fitted dose curve at least 0.9, where 1 is the maximum; inactive means score below 0.9); conditions: mRNA level, 48 h; actives raise or lower the signal
In short: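 Differentiated human HepaRG cells were exposed for 48 h in serum-free induction medium to eight half-log concentrations, top 100 uM, in 0.5% DMSO. SLCO1B1 mRNA was measured by qRT-PCR, normalized to ACTB, GAPDH and POLR2A, and fitted bidirectionally against DMSO.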

[2] = read-out: Transforming Growth Factor (TGFA), TGFA (gene 7039); assay: LTEA_HepaRG_TGFA: Life Technologies and Expression Analysis (LTEA) Assay for Transforming Growth Factor (TGFA) using HepaRG (AID 2283532; active means hit-call score of the fitted dose curve at least 0.9, where 1 is the maximum; inactive means score below 0.9); conditions: mRNA level, 48 h; actives raise or lower the signal
In short: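 Differentiated HepaRG cells exposed 48 hours in serum-free induction medium, 0.5% DMSO vehicle, 8-point half-log series from 100 uM, in duplicate. TGFA mRNA by TaqMan qRT-PCR, normalised to ACTB, GAPDH, POLR2A; bidirectional fit versus DMSO.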

[3] = read-out: Transforming Growth Factor (TGFB1), TGFB1 (gene 7040); assay: LTEA_HepaRG_TGFB1: Life Technologies and Expression Analysis (LTEA) Assay for Transforming Growth Factor (TGFB1) Transporter using HepaRG (AID 2283533; active means hit-call score of the fitted dose curve at least 0.9, where 1 is the maximum; inactive means score below 0.9); conditions: mRNA level, 48 h; actives raise or lower the signal
In short: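 Differentiated HepaRG cells exposed 48 hr in serum-free induction medium to eight half-log concentrations up to 100 uM (0.5% DMSO), duplicate; TGFB1 mRNA by TaqMan qRT-PCR normalised to ACTB, GAPDH, POLR2A; bidirectional fit against DMSO.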

TIMP1, TIMP1 (gene 7076) = assay: LTEA_HepaRG_TIMP1: Life Technologies and Expression Analysis (LTEA) Assay for TIMP1 using HepaRG (AID 2283534; active means hit-call score of the fitted dose curve at least 0.9, where 1 is the maximum; inactive means score below 0.9); conditions: mRNA level, 48 h; actives raise or lower the signal
In short: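 Differentiated HepaRG cells exposed 48 h in serum-free induction medium, duplicates, eight half-log concentrations from 100 uM in 0.5% DMSO. TIMP1 mRNA by qRT-PCR normalized to ACTB, GAPDH, POLR2A; bidirectional fitting against DMSO.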

[4] = read-out: Tumor necrosis factor receptor 1 (TNFRSF1A), TNFRSF1A (gene 7132); assay: LTEA_HepaRG_TNFRSF1A: Life Technologies and Expression Analysis (LTEA) Assay for Tumor necrosis factor receptor 1 (TNFRSF1A) using HepaRG (AID 2283535; active means hit-call score of the fitted dose curve at least 0.9, where 1 is the maximum; inactive means score below 0.9); conditions: mRNA level, 48 h; actives raise or lower the signal
In short: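 Differentiated HepaRG cells in serum-free induction medium, exposed 48 h in duplicate to 8 half-log concentrations up to 100 uM in 0.5% DMSO. TNFRSF1A mRNA by Fluidigm TaqMan qRT-PCR, normalized to ACTB, GAPDH, POLR2A; bidirectional fit.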

[5] = read-out: Thyroid Hormone Responsive (THRSP), THRSP (gene 7069); assay: LTEA_HepaRG_THRSP: Life Technologies and Expression Analysis (LTEA) Assay for Thyroid Hormone Responsive (THRSP) using HepaRG (AID 2283536; active means hit-call score of the fitted dose curve at least 0.9, where 1 is the maximum; inactive means score below 0.9); conditions: mRNA level, 48 h; actives raise or lower the signal
In short: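 Differentiated HepaRG cells treated 48 h in serum-free induction medium with 8 half-log concentrations up to 100 uM (0.5% DMSO), duplicates. THRSP mRNA by TaqMan qRT-PCR normalised to ACTB, GAPDH, POLR2A; bidirectional fit versus DMSO.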

[6] = read-out: Cellular tumor antigen p53 (Homo sapiens) (UniProt P04637); assay: LTEA_HepaRG_TP53: Life Technologies and Expression Analysis (LTEA) Assay for Tumor Protein P53 (TP53) using HepaRG (AID 2283537; active means hit-call score of the fitted dose curve at least 0.9, where 1 is the maximum; inactive means score below 0.9); conditions: mRNA level, 48 h; actives raise or lower the signal
In short: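 Gain or loss of TP53 mRNA signal is scored relative to 0.5% DMSO after 48 h chemical treatment of HepaRG liver cells, tested in duplicate at eight half-log concentrations up to 100 uM.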

[7] = read-out: UDP glucuronosyltransferase (UGT1A1), UGT1A1 (gene 54658); assay: LTEA_HepaRG_UGT1A1: Life Technologies and Expression Analysis (LTEA) Assay for UDP glucuronosyltransferase (UGT1A1) using HepaRG (AID 2283538; active means hit-call score of the fitted dose curve at least 0.9, where 1 is the maximum; inactive means score below 0.9); conditions: mRNA level, 48 h; actives raise or lower the signal
In short: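 Human liver HepaRG cultures receive test chemical for 48 h, up to 100 uM in 0.5% DMSO, with phenobarbital induction controls. UGT1A1 mRNA is measured by qRT-PCR and normalized to ACTB, GAPDH and POLR2A.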

[8] = read-out: UDP glucuronosyltransferase (UGT1A6), UGT1A6 (gene 54578); assay: LTEA_HepaRG_UGT1A6: Life Technologies and Expression Analysis (LTEA) Assay for UDP glucuronosyltransferase (UGT1A6) using HepaRG (AID 2283539; active means hit-call score of the fitted dose curve at least 0.9, where 1 is the maximum; inactive means score below 0.9); conditions: mRNA level, 48 h; actives raise or lower the signal
In short: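 Differentiated HepaRG cells, ~100,000/well, were exposed for 48 h in serum-free induction medium with 0.5% DMSO to 8-point half-log series topping at 100 uM, in duplicate. mRNA measured by Fluidigm TaqMan qRT-PCR, normalized to ACTB, GAPDH and POLR2A.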

[9] = read-out: X-box binding protein 1 (XBP1), XBP1 (gene 7494); assay: LTEA_HepaRG_XBP1: Life Technologies and Expression Analysis (LTEA) Assay for X-box binding protein 1 (XBP1) using HepaRG (AID 2283540; active means hit-call score of the fitted dose curve at least 0.9, where 1 is the maximum; inactive means score below 0.9); conditions: mRNA level, 48 h; actives raise or lower the signal
In short: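 Differentiated human HepaRG cells in serum-free induction medium exposed 48 h in duplicate to eight half-log concentrations up to 100 uM in 0.5% DMSO. XBP1 mRNA measured by Fluidigm TaqMan qRT-PCR, normalized to ACTB, GAPDH, POLR2A; bidirectional fitting against DMSO.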

[10] = LTEA_HepaRG_LDH_cytotoxicity: Cytotoxicity Assessment in the Life Technologies and Expression Analysis (LTEA) Assay (AID 2283563);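 on AC50: LDH activity released into spent culture medium as a marker of cell death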
In short: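 Differentiated HepaRG cells in serum-free induction medium, exposed 48 h in duplicate to 8 half-log concentrations up to 100 uM in 0.5% DMSO. Cytotoxicity from LDH measured in spent medium, fit relative to DMSO.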

[11] = ATG_XTT_Cytotoxicity: Cytotoxicity Assessment in the Attagene TRANS-FACTORIAL HepG2 Assay (AID 2283584)
In short: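 HepG2 cells transiently transfected with GAL4-UAS multiple reporter units, dosed 24 h; cytotoxicity read by XTT as loss of signal versus DMSO baseline.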

[12] = TOX21_p53_BLA_p2_viability: Viability Assessment in the Tox21 HCT-116 p53 Agonism Beta-lactamase Assay, Phase 2 (AID 2283591);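 further: compound exposure lasted 16 h at 37 °C; actives lower the ATP signal meaning cytotoxicity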
In short: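 HCT116 p53-bla cells, 4000/well, dosed after 5 h plating (217-fold dilution of DMSO stocks) and incubated 16 h at 37C. Viability taken as cellular ATP by CellTiter-Glo luminescence after 30 min RT; signal loss marks cytotoxicity.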

[13] = target: Cellular tumor antigen p53 (Homo sapiens) (UniProt P04637); assay: TOX21_p53_BLA_p2_ratio: Tox21 HCT-116 p53 Agonism Beta-lactamase Assay, Ratio, Phase 2 (AID 2283592)
In short: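 HCT-116 cells with p53-responsive beta-lactamase reporter, 4000 cells/well, preincubated 5 h, then compound in DMSO (217-fold dilution) for 16 h at 37C. CCF4-AM substrate 2 h at room temperature; 460/530 nm emission ratio fitted upward versus DMSO.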

[14] = TOX21_p53_BLA_p3_viability: Viability Assessment in the Tox21 HCT-116 p53 Agonism Beta-lactamase Assay, Phase 3 (AID 2283593);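 further: cells exposed to compound for 16 h before reading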
In short: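 HCT116 cells, 4000/well, dosed 5 h after plating by pin transfer (217-fold dilution from DMSO stock) and incubated 16 h at 37C, 5% CO2. Viability read as ATP luminescence with CellTiter-Glo after 30 min at room temperature.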

[15] = target: Cellular tumor antigen p53 (Homo sapiens) (UniProt P04637); assay: TOX21_p53_BLA_p3_ratio: Tox21 HCT-116 p53 Agonism Beta-lactamase Assay, Ratio, Phase 3 (AID 2283596)
In short: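 HCT116 p53-bla cells (4000/well) given compound in DMSO (217-fold dilution) after 5 h, incubated 16 h at 37C. CCF4-AM substrate 2 h at room temperature; 460/530 nm emission ratio, gain fitted against DMSO.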

[16] = TOX21_p53_BLA_p4_viability: Viability Assessment in the Tox21 HCT-116 p53 Agonism Beta-lactamase Assay, Phase 4 (AID 2283597);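 further: hits lower the luminescence signal meaning cytotoxicity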
In short: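 HCT-116 p53-bla cells, 4000/well, dosed after 5 h attachment and incubated 16 h at 37 °C, 5% CO2. Viability from CellTiter-Glo ATP luminescence after 30 min at room temperature, taken after the beta-lactamase read; loss of signal indicates cytotoxicity.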

[17] = TOX21_p53_BLA_p5_viability: Viability Assessment in the Tox21 HCT-116 p53 Agonism Beta-lactamase Assay, Phase 5 (AID 2283600)
In short: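 HCT-116 p53 beta-lactamase reporter cells, 4000/well, were exposed to compound (pin transfer, 217-fold dilution) for 16 hours at 37C. Cellular ATP was read by CellTiter-Glo luminescence after 30 min at room temperature.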

[18] = target: Cellular tumor antigen p53 (Homo sapiens) (UniProt P04637); assay: TOX21_p53_BLA_p4_ratio: Tox21 HCT-116 p53 Agonism Beta-lactamase Assay, Ratio, Phase 4 (AID 2283601)
In short: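 HCT-116 p53 beta-lactamase reporter cells (4000/well) preincubated 5 h, then compound (217-fold dilution of DMSO stock) for 16 h at 37C. CCF4-AM substrate added 2 h at room temperature; 460/530 nm emission ratio fitted upward versus DMSO.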

[19] = read-out: sulfotransferase 2A1 (SULT2A1), SULT2A1 (gene 6822); assay: LTEA_HepaRG_SULT2A1: Life Technologies and Expression Analysis (LTEA) Assay for sulfotransferase 2A1 (SULT2A1) using HepaRG (AID 2283531; active means hit-call score of the fitted dose curve at least 0.9, where 1 is the maximum; inactive means score below 0.9); conditions: mRNA level, 48 h; actives raise or lower the signal
In short: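 HepaRG human liver cells, 48 h exposure in serum-free induction medium to 8 half-log concentrations topping at 100 µM (0.5% DMSO), duplicate wells. SULT2A1 mRNA measured by TaqMan qRT-PCR, normalized to ACTB/GAPDH/POLR2A; bidirectional fit against DMSO.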

Measured: AC50

Cellular tumor antigen p53 (Homo sapiens), sequence (P04637 whole entry, looked up): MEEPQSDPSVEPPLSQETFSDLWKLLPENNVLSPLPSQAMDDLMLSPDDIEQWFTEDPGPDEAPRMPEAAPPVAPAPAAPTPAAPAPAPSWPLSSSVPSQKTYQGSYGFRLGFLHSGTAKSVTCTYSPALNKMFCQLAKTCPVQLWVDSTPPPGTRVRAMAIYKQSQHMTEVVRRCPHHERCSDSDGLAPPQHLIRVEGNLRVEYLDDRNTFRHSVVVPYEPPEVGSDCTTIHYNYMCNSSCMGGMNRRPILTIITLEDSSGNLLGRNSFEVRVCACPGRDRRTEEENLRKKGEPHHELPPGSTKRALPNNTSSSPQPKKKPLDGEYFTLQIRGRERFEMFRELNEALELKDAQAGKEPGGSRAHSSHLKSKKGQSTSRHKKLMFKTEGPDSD

CCCN(CCOc1c(Cl)cc(Cl)cc1Cl)C(=O)n1ccnc1
inactive: TIMP1, TIMP1 (gene 7076) | [4] | [11] | [12] | [14] | [15] | [16] | [17] | [18]
active: [1] 64.2 µM | [2] 50 µM | [3] 27.6 µM | [5] 3.79 µM | [6] 17.6 µM | [7] 73.7 µM | [8] 72.5 µM | [9] 78.8 µM | [10] 36 µM | [13] 86.1 µM | [15] 75 µM | [18] 74.6 µM

COP(=S)(OC)Oc1ccc([N+](=O)[O-])cc1
not listed: [17]
inactive: all other assays above

O=C(O)COc1ccc(Cl)cc1Cl
active: [18] 0.000116 µM
inactive: [1] | [2] | [3] | TIMP1, TIMP1 (gene 7076) | [4] | [5] | [6] | [7] | [8] | [9] | [10] | [11] | [12] | [13] | [14] | [16] | [17] | [18]

COP(=S)(OC)Oc1ccc(SC)c(C)c1
active: [7] 25.2 µM
not listed: [19]
inactive: all other assays above

N#Cc1c(Cl)c(Cl)c(Cl)c(C#N)c1Cl
inactive: [1] | [2] | [3] | [4] | [6] | [7] | [8] | [12] | [13]
active: TIMP1, TIMP1 (gene 7076) 22.5 µM | [5] 13.2 µM | [9] 82.3 µM | [10] 50 µM | [12] 22.5 µM | [13] 15.7 µM | [14] 20.7 µM and 23.1 µM | [15] 815 nM and 77.5 µM | [16] 2.04 µM and 2.82 µM | [17] 17.1 µM and 15.8 µM | [18] 1.11 µM and 1.12 µM
